According to PubChem BioAssay (NCI):
Compounds without any hit were thinned out: in the full panel of roughly 83,000, 20% have a hit.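 Cells were grown in 96-well plates and exposed to the test compound at a single concentration for 48 hours; results are reported as percent growth, with values below 10 considered active.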 Active and inactive are the calls of the source.

What was measured:
Test in all cases: NCI-60 one-dose screen, 48 h (100 = growth as untreated, 0 = no growth, -100 = all killed)
Conditions in all cases: 10 µM unless noted
[1] = system: DU-145 prostate
[2] = system: K-562 leukemia
[3] = system: MALME-3M melanoma
[4] = system: MDA-MB-231 breast
[5] = system: RXF 393 renal
[6] = system: SF-268 CNS
[7] = system: SF-295 CNS
[8] = system: SF-539 CNS
[9] = system: UACC-257 melanoma
[10] = system: M14 melanoma
[11] = system: HCT-15 colon
[12] = system: HT29 colon
[13] = system: SNB-75 CNS
[14] = system: SNB-19 CNS
[15] = system: U251 CNS
[16] = system: PC-3 prostate
[17] = system: SK-MEL-5 melanoma
[18] = system: UACC-62 melanoma
[19] = system: LOX IMVI melanoma
[20] = system: SK-MEL-28 melanoma

Measured: growth

Nc1nc(Nc2ccccc2)c2ncn(Cc3cc4c(cc3Br)OCO4)c2n1
active: [4] -5.1% | [8] 1.84% | [11] 6.74% | [12] -34% | [15] 3.29% | [17] -6.17%
inactive: [1] 18.2% | [2] 10.2% | [3] 74.7% | [5] 22.9% | [6] 23.8% | [7] 14% | [9] 58.3% | [10] 15.7% | [13] 18.8% | [14] 17.3% | [16] 16.2% | [18] 33.6% | [19] 12.9% | [20] 52%

C#CC(OC(=O)N(C)C)(c1ccccc1)c1ccc(F)cc1 (stereo not given)
inactive: [1] 105% | [2] 120% | [3] 142% | [4] 101% | [5] 87.7% | [6] 91.1% | [7] 115% | [8] 107% | [9] 87.8% | [10] 129% | [11] 94.8% | [12] 116% | [13] 93% | [14] 120% | [15] 94.8% | [16] 102% | [17] 112% | [18] 86.2% | [19] 78.3% | [20] 96.5%

O=C1COCCN1c1ccc(NCc2cn(Cc3ccc(F)cc3)c3ccccc23)cc1
active: [5] -3.08% | [18] -65.8%
inactive: [1] 81.6% | [2] 27.7% | [3] 61.5% | [4] 85.3% | [6] 96.2% | [7] 44.1% | [8] 92.1% | [9] 27.9% | [10] 72.7% | [11] 61.9% | [12] 34.8% | [13] 65.3% | [14] 92.2% | [15] 55.9% | [16] 93.3% | [17] 27.3% | [19] 83.9% | [20] 87.6%

C=C(C)[C@@H]1CC[C@]2(c3ncc(C)o3)CC[C@]3(C)[C@H](CC[C@@H]4[C@@](C)(CCC#N)[C@H](C(=C)C)CC[C@]43C)[C@@H]12
active: [1] -76.4% [100 µM] | [2] 4.09% [100 µM] | [3] -87.5% [100 µM] | [4] -96.1% [100 µM] | [5] -83.6% [100 µM] | [6] -66.2% [100 µM] | [7] -81.7% [100 µM] | [8] -94.3% [100 µM] | [9] -80.5% [100 µM] | [10] -68.4% [100 µM] | [11] -69.3% [100 µM] | [12] -69.8% [100 µM] | [13] -86.8% [100 µM] | [14] -95% [100 µM] | [15] -82.4% [100 µM] | [16] -64.1% [100 µM] | [17] -92.1% [100 µM] | [18] -91% [100 µM] | [19] -83.6% [100 µM] | [20] -89.1% [100 µM]

Nc1cc(Cl)cc2cccnc12
inactive: [1] 109% | [2] 98.1% | [3] 122% | [4] 95.8% | [5] 112% | [6] 88% | [7] 114% | [8] 98% | [9] 127% | [10] 115% | [11] 103% | [12] 101% | [13] 79.9% | [14] 109% | [15] 111% | [16] 87.5% | [17] 101% | [18] 103% | [19] 88.1% | [20] 113%

c1nc(N2CCOCC2)c2[nH]ccc2n1
inactive: [1] 106% | [2] 92.7% | [3] 109% | [4] 107% | [5] 117% | [6] 102% | [7] 112% | [8] 111% | [9] 105% | [10] 103% | [11] 105% | [12] 96% | [13] 97.6% | [14] 107% | [15] 100% | [16] 107% | [17] 111% | [18] 103% | [19] 99.8% | [20] 106%

CC(C)CSc1ncnc2nc[nH]c12
inactive: [1] 100% | [2] 102% | [3] 104% | [4] 98.3% | [5] 92.3% | [6] 91.5% | [7] 103% | [8] 88.4% | [9] 98.4% | [10] 98.4% | [11] 97.2% | [12] 99.5% | [13] 101% | [14] 93.8% | [15] 103% | [16] 81.7% | [17] 95.6% | [18] 84.8% | [19] 98% | [20] 101%

COc1ccc(NC(=S)NNc2ccc(-c3ccc(OC)c(OC)c3)nn2)cc1
inactive: [1] 107% | [2] 104% | [3] 112% | [4] 96.1% | [5] 120% | [6] 92.9% | [7] 101% | [8] 97.6% | [9] 103% | [10] 99.2% | [11] 107% | [12] 109% | [13] 74.4% | [14] 97.1% | [15] 76.6% | [16] 104% | [17] 101% | [18] 102% | [19] 97.8% | [20] 113%
